We go through seven compounds from PubChem BioAssay (NCATS).

A short description of assay [1]: Cytometric Cell-Based qHTS for Inhibitors of the mTORC1 Signaling Pathway in MEF (Tsc2-/-, p53-/-) Cells (AID 2660).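 Note: Tsc2 and p53 null MEFs carrying empty vector with compound for 24 h; percent of cells above a phospho-rpS6 to PI ratio cutoff in each well; series mostly up to about 38 µM.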 Put shortly: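 Cells are plated, treated with compound for 24 hrs at 37 degree Celsius, then fixed, blocked and immunostained for phospho-rpS6 Ser235/236. Propidium iodide counterstain follows. Per-well % positive cells is derived from the PI-normalized phospho-S6 signal.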
(In qHTS, concentration-response curves come from the screen itself.)

Assay [2] in a line: High Content Imaging Cell-Based qHTS for Inhibitors of the mTORC1 Signaling Pathway in MEF Cells (AID 2667).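 Note: Tsc2-/- p53-/- MEFs stably re-expressing wild-type Tsc2 exposed 24 h; series mostly up to about 38 µM.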 In a few lines: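 Immunofluorescence for rpS6 phosphorylation in MEFs of Tsc2-/-, p53-/- background rescued with WT Tsc2. Compound exposure lasted 24 hrs. Inhibition was scored against rapamycin-treated control wells.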
Assay [3] can be described thus: Cytometry Cell-Based qHTS for Inhibitors of the mTORC1 Signaling Pathway in MEF cells (AID 2668).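 Note: Tsc2-/- p53-/- mouse embryonic fibroblasts stably re-expressing wild-type Tsc2; percent cells positive for phospho-rpS6 Ser235/236 relative to propidium iodide stain; series mostly up to about 38 µM.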 In a few lines:
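Tsc2-/-, p53-/- MEFs re-expressing WT Tsc2; cpd 24 hrs, 37 degree Celsius; PFA fix, Alexa-488 p-rpS6 (Ser235/236) Ab 2 hrs RT, PI counterstain; Acumen 488nm scan; p-S6/PI ratio → % positive cells; PI count = viability.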

Assay [4] in a line: Validation screen for small molecules that induce DNA re-replication in MCF 10A normal breast cells (AID 463097). Note: nearly all actives have a fitted effect of over 60% in size. Note: potency is the fitted concentration of half-maximal effect. In a few lines:
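Image-based qHTS: normal breast cells are incubated with compound for 48 hr, stained with Hoechst, and scanned for total nuclear fluorescence. Compounds raising the fraction of nuclei with elevated DNA content count as re-replication inducers.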

The target of assay [5] is Ubiquitin carboxyl-terminal hydrolase 2 (Homo sapiens) (UniProt O75604). The assay can be described thus: qHTS Validation Assay for Inhibitors of Ubiquitin-specific Protease USP2a Using CHOP2 as the Reporter (AID 463106). In a few lines:
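10nM USP2 core + cpd, 30min RT; add 25nM Ub-CHOP2/25nM substrate; 60min RT; FI 485/531nm. Buffer Tris pH 8.0, CaCl2, BME, CHAPS. Norm. to NEM = 100% inhibition; time-zero read flags fluorescent artifacts.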

For assay [6], the target named is DNA polymerase III PolC-type (Bacillus subtilis (strain 168)) (UniProt P13267). The assay can be described thus: qHTS Validation Assay for the Inhibitors of DNA Replication in Gram-Positive Bacteria (AID 485295).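 Note: reconstituted holoenzyme with PolC plus beta clamp SSB and primase; PicoGreen fluorescence of double-stranded DNA made on primed circular M13 template; series mostly up to about 57 µM.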 Put shortly:
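First, compound is mixed with the reconstituted replication complex and held at room temperature. Next, circular single-stranded M13Gori with nucleotides starts synthesis. Finally, PicoGreen in EDTA halts the reaction and stains double-stranded product for fluorescence reading.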

In assay [7] the target is Tumor susceptibility gene 101 protein (Homo sapiens) (UniProt Q99816). The assay can be described thus: qHTS Validation Assay for Iinhibitors of HIV-1 Budding by Blocking the Interaction of PTAP/TSG101 (AID 485342; calls by dose curve). Put shortly:
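Binding of a FITC-tagged PTAP-motif peptide (50 nM) to the Tsg101 binding domain (10 uM) is monitored by fluorescence polarization. Compounds are pin-delivered before peptide addition, and incubation runs 20 min at room temperature.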

Assay [8] has as its target Beta-2 adrenergic receptor (Homo sapiens) (UniProt P07550). The assay can be described thus: qHTS validation assay of beta-arrestin-biased ligands of beta2-adrenergic receptor (AID 485366). Put shortly: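 Values derive from curve-fitted %Activity of a luminescent beta-arrestin recruitment reporter; compounds tested up to 46 microM on Tango cells for 18 hr at 37 degrees C, 5% CO2.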

Assay [9] in a line: Quantitative high throughput screen for delayed death inhibitors of the malarial parasite plastid, 96 hour incubation (AID 488745). Note: nearly all actives have a fitted effect of over 70% in size. Note: potency is the fitted concentration of half-maximal effect. Put shortly:
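Infected erythrocytes were added to compound in Albumax-supplemented RPMI 1640 at 0.1% parasitemia and 2% hematocrit (final), incubated 96 h at 37 C under 5% CO2, then luciferase reagent was added and luminescence measured.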

Assay [10] in a line: Quantitative high throughput screen for delayed death inhibitors of the malarial parasite plastid, 48 hour incubation (AID 488752). Note: nearly all actives have a fitted effect of over 65% in size. Note: potency is the fitted concentration of half-maximal effect. Put shortly:
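Readout is firefly luciferase luminescence from a reporter integrated into the parasite genome, with lower signal taken as inhibited growth. Infected red cells (0.1% parasitemia, 2% hematocrit final) are cultured with compound for one 48 h cycle at 37 C.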

The target of assay [11] is Thioredoxin reductase 1, cytoplasmic (Rattus norvegicus) (UniProt O89049). The assay can be described thus: qHTS Assay for Substrates of Mammalian Selenoprotein Thioredoxin Reductase 1 (TrxR1) (AID 488772).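 Note: NADPH fluorescence in the first read after selenite addition and not the 8 min delta; series mostly up to about 57 µM; a drop in NADPH fluorescence below the no-compound background marks a TrxR1 substrate.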 In a few lines:
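Quantitative HTS in Tris-HCl buffer at pH 7.5 with EDTA and Tween-20, using rat TrxR1, 400 uM NADPH and 400 uM selenite (final). A fall in initial NADPH fluorescence relative to background marked substrate behaviour.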

Assay [12] shares this target. The assay can be described thus: qHTS Assay for Inhibitors of Mammalian Selenoprotein Thioredoxin Reductase 1 (TrxR1) (AID 488773).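 Note: drop in NADPH fluorescence over an 8 min run after selenite addition; series mostly up to about 57 µM; nearly all actives have a fitted effect of over 40% in size.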 The conditions noted are these: Potency: inhibition. In a few lines: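 Steps: enzyme (90 nM) plus NADPH (400 uM final), 5 min at ~22 deg C; compound added, 15 min; selenite (400 uM final) added; fluorescence followed for 8 min. Concentration-response curves derived from the normalized delta values.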

For assay [13], the target named is Flap endonuclease 1 (Homo sapiens) (UniProt P39748). The assay can be described thus: qHTS Validation Assay for the Inhibitors of Human Flap endonuclease 1 (FEN1) (AID 488816). Put shortly:
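Readings taken at 0 and 15 min after starting the reaction with 50 nM (final) substrate supplied the signal. Compounds had first sat with 10 nM FEN1 reagent for 15 min at room temperature. Values come from Hill-equation concentration-response fits.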

The target of assay [14] is Chromobox protein homolog 1 (Homo sapiens) (UniProt P83916). The assay can be described thus: qHTS Validation Assay for Inhibitors of HP1-beta Chromodomain Interactions with Methylated Histone Tails (AID 488953).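 Note: loss of AlphaScreen luminescence from HP1-beta binding biotinylated H3K9me3 peptide; series mostly up to about 110 µM; nearly all actives have a fitted effect of over 50% in size.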 Put shortly:
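50 nM HP1-beta + 50 nM biotin-H3(1-18)K9me3, PBS pH 7.4, 0.01% Tween-20, 30 min RT; compound added, 30 min RT; AlphaScreen beads 10 ug/mL final, 30 min dark; luminescence read.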

Assay [15] concerns the target Methanococcus maripaludis chaperonin (MmCpn) (UniProt Q6LX38). The assay can be described thus: High-Throughput Screening for Modulators of Cytosolic Chaperonin Activity: MmCpn Primary Screen (AID 488978).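 Note: 50 nM MmCpn enzyme hydrolysing 30 µM ATP at 37 °C.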 In a few lines: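 Steps: chaperonin 50 nM final; add compound, 5 min RT; start with ATP, 30 uM final; hold 10 min at 37C; add ADP Transcreener HTRF reagent, 5 min; read ex 320, em 590 and 665 nm.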

A short description of assay [16]: High Content Imaging Cell-Based qHTS for Inhibitors of the mTORC1 Signaling Pathway in MEF (Tsc2-/-, p53-/-) Cells (AID 2666).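 Note: percent of cells scored positive for phospho-rpS6 Ser235/236 immunostaining by imaging.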 In a few lines: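 Cells were plated, dosed with compound after 24 hrs, and incubated another 24 hrs at 37 degree Celsius. Fixed cells were immunostained for phospho-rpS6 Ser235/236 and counterstained, and the normalized signal was scored as % active cells against rapamycin and DMSO controls.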

A short description of assay [17]: qHTS Validation Assay to Find Inhibitors of Chronic Active B-Cell Receptor Signaling (AID 485345; active = well fitted curve in the direction sought with a large enough effect in the main read-out, with a control signal flat, not every such curve was filed as active). In a few lines:
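Read-out: ratio of filter-corrected green (IkappaBalpha fusion) to red (native) luciferase signal in doxycycline-induced TMD8 cells after 4 h at 37C. Titration spanned 46 uM–3 nM; Data were normalised to basal cells and 10 uM MG-132 wells.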

For assay [18], the target named is M-phase phosphoprotein 8 (Homo sapiens) (UniProt Q99549). The assay can be described thus: qHTS Validation Assay for Inhibitors for MPP8 Chromodomain Interactions with Methylated Histone Tails (AID 488949).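 Note: 50 nM MPP8 with 50 nM peptide preformed then compounds added for 30 min; AlphaScreen signal from MPP8 chromodomain bound to biotinylated H3K9me3 peptide; top concentration of the series differs between compounds; nearly all actives have a fitted effect of over 55% in size.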 In a few lines: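 50 nM MPP8 + 50 nM b-H3K9me3 peptide, PBS pH 7.4/0.01% Tween-20, 30 min RT; + cpd 30 min RT; + AlphaScreen donor/Ni-chelate acceptor beads 10 ug/mL final, 30 min dark; luminescence read.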

Assay [19] deals with ATP-dependent 6-phosphofructokinase (Trypanosoma brucei brucei) (UniProt O15648). The assay can be described thus: qHTS Validation Assay to Find Inhibitors of T. brucei phosphofructokinase (AID 485368). Put shortly:
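Enzyme reaction in triethanolamine buffer pH 8.0 with 5 mM MgCl2, 0.01% Tween20 and 0.1% BSA; PFK 1.25 nM, F6P 0.5 mM, ATP 0.1 mM, 45 min RT. ADP quantified by ADP-Glo.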

SMILES strings stand for the structures. Results filed as inconclusive are left out. Calls of active or inactive are those of the source. Unless noted, calls come from the whole dose curve; as a rule, active = well fitted curve in the direction sought with a large enough effect; inconclusive = small, poorly fitted or top-dose-only effect, or another doubt; inactive = no such curve, though single readings can be large; an effect the other way counts as inactive or inconclusive.

Beta-2 adrenergic receptor (Homo sapiens), sequence (P07550 whole entry, looked up): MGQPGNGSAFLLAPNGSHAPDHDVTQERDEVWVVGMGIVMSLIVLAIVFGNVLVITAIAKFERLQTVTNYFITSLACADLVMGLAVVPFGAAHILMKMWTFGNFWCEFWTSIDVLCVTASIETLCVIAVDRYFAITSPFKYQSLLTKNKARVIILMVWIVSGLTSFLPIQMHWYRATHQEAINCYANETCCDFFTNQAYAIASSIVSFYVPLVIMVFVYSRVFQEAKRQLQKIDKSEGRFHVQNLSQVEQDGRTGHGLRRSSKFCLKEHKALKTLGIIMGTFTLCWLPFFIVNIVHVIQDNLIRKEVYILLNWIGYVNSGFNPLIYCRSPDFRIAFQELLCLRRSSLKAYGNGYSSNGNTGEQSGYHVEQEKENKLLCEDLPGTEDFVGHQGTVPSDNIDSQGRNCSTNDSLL
Tumor susceptibility gene 101 protein (Homo sapiens), sequence (Q99816 whole entry, looked up, the tested form may be a part): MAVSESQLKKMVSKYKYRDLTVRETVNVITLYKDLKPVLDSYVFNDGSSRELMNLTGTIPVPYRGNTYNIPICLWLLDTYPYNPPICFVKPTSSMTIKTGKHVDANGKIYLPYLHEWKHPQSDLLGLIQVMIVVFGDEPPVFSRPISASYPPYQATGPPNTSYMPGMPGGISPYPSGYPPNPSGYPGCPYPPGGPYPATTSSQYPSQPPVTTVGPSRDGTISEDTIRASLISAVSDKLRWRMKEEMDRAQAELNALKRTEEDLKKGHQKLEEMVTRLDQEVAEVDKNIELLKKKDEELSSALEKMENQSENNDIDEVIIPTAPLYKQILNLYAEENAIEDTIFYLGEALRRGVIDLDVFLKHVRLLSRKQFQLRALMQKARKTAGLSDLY
Chromobox protein homolog 1 (Homo sapiens), sequence (P83916 whole entry, looked up): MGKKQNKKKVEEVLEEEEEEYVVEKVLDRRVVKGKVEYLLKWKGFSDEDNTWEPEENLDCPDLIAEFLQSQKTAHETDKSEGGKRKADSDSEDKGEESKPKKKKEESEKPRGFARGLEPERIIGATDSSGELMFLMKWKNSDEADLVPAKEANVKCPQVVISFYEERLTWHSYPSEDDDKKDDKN
Flap endonuclease 1 (Homo sapiens), sequence (P39748 whole entry, looked up): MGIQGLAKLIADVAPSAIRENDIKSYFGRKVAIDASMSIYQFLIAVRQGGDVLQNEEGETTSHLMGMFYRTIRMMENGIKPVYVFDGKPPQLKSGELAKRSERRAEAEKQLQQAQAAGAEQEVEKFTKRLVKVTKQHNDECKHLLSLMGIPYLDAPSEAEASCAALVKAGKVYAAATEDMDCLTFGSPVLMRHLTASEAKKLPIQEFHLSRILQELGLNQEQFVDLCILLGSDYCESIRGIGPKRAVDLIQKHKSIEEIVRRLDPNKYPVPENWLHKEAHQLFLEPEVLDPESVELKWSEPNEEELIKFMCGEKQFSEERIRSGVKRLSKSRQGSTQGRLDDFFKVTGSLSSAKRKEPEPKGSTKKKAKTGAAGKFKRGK
Thioredoxin reductase 1, cytoplasmic (Rattus norvegicus), sequence (O89049 whole entry, looked up): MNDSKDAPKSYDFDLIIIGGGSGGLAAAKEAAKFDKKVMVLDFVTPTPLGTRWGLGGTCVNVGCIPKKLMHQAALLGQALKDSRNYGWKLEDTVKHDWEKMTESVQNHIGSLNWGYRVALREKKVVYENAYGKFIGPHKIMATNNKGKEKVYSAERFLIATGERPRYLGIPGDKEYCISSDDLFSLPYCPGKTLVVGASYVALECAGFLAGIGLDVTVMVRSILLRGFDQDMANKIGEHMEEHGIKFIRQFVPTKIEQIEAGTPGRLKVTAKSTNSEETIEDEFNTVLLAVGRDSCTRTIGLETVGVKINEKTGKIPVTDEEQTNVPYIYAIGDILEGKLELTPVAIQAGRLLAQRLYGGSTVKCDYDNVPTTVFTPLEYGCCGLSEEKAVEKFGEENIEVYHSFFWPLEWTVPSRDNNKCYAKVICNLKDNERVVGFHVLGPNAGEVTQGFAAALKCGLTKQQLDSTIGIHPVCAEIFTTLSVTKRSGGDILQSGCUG
Methanococcus maripaludis chaperonin (MmCpn), sequence (Q6LX38 1-543): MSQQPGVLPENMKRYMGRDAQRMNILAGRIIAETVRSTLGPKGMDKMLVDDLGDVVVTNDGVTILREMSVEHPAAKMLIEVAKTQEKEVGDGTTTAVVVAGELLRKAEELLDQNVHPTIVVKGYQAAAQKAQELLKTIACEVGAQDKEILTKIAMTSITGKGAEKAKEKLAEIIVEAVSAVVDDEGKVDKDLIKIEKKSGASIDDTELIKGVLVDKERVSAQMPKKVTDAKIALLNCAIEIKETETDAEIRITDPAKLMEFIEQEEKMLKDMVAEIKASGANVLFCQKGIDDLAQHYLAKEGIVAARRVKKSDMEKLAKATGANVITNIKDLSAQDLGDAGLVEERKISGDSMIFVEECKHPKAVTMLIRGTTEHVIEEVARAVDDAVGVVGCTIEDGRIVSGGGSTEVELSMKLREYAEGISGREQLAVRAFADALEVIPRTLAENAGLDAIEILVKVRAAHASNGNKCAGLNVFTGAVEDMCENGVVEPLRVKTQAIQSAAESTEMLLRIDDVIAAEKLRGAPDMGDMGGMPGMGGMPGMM
DNA polymerase III PolC-type (Bacillus subtilis (strain 168)), sequence (P13267 whole entry, looked up): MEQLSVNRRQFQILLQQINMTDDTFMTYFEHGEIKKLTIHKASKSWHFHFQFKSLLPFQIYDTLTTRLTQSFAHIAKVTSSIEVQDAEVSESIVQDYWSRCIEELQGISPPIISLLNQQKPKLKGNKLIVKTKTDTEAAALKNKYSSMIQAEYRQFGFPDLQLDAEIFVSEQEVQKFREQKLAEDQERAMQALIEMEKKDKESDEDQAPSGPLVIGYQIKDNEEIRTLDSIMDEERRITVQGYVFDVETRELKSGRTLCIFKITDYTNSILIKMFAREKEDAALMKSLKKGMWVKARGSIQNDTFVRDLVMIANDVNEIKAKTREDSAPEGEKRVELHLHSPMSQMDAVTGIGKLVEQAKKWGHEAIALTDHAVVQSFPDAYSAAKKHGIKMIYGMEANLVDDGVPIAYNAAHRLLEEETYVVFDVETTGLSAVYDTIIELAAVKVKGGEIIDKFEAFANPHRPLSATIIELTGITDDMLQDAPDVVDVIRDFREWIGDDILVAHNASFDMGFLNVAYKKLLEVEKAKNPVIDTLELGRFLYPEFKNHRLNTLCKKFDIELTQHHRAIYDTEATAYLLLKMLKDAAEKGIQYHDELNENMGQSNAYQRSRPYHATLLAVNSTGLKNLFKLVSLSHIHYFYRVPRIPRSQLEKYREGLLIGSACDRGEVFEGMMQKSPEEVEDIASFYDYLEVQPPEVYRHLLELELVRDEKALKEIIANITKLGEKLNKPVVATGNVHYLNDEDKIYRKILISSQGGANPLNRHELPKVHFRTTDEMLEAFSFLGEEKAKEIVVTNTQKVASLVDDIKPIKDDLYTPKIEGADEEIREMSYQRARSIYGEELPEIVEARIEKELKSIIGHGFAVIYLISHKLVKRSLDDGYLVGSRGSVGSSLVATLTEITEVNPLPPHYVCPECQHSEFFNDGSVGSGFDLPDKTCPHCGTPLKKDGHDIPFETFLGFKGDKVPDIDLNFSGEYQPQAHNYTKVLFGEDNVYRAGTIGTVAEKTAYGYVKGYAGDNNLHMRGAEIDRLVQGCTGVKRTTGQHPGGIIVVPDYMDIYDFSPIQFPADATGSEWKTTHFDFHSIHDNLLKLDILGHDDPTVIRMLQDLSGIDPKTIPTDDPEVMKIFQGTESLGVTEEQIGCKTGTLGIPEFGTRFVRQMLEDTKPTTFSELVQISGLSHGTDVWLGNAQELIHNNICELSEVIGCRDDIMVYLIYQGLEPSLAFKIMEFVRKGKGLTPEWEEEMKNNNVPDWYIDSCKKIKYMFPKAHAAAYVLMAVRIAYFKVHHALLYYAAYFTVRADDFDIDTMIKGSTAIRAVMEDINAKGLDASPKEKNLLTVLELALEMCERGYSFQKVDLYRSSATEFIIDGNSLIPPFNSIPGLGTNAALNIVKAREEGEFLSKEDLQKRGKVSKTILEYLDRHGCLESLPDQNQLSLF
Ubiquitin carboxyl-terminal hydrolase 2 (Homo sapiens), sequence (O75604 whole entry, looked up): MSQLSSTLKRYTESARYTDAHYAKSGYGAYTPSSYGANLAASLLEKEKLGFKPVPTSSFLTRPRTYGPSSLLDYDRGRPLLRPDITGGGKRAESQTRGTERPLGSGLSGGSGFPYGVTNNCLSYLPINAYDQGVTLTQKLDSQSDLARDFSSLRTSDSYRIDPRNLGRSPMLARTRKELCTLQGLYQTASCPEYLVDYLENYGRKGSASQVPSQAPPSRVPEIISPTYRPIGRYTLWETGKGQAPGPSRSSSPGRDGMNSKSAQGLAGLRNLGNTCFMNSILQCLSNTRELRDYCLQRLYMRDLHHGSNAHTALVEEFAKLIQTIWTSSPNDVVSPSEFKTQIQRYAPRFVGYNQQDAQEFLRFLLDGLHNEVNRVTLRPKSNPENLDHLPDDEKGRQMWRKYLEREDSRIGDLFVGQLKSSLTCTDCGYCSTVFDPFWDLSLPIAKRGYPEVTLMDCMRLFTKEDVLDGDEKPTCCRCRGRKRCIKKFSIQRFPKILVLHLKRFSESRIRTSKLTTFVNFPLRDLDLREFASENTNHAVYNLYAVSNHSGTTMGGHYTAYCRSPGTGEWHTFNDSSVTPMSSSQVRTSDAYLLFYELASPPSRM
ATP-dependent 6-phosphofructokinase (Trypanosoma brucei brucei), sequence (O15648 whole entry, looked up): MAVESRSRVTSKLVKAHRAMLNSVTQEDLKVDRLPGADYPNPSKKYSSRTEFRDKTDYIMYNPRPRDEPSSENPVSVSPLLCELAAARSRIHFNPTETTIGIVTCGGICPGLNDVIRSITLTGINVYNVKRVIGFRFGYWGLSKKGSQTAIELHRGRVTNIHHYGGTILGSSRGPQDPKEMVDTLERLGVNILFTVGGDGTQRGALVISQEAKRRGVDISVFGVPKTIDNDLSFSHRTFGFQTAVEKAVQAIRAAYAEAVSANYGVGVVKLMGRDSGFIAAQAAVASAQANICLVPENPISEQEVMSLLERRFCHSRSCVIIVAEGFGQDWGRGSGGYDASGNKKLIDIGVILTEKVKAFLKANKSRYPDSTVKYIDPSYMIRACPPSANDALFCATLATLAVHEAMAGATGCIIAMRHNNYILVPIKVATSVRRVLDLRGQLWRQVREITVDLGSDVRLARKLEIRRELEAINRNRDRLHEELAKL

With `CNc1ncnc2c1ncn2[C@H]1C[C@H](OP(=O)(O)O)[C@@H](COP(=O)(O)O)O1`, the call in [1], in [7], in assay [8], in [11] and in assay [15] was inactive. Also, the Potency entry in [2], in [3], in assay [4], in assay [5], in assay [6] and in assay [9] was “inactive” each time. Further, the Potency entry in assay [10], in assay [12], in assay [13] and in assay [14] was “inactive” in each case.

As for `N=C(N)SCCN`, the result in assay [1], in assay [7], in [8] and in assay [11] was inactive. Also, the Potency result in assay [2], in [3], in [4], in [5], in [6] and in assay [9] was “inactive” each time. In addition, the Potency result in assay [10], in assay [12], in assay [13] and in [14] was “inactive” throughout.

`Cc1cccc(C(=O)NCN2CCN(c3ccccc3C#N)CC2)c1`: the Potency entry in [16], in assay [3], in [5], in assay [6], in [9] and in [10] was “inactive” throughout. For the same compound, the Potency result in assay [13], in [18] and in assay [14] was “inactive” each time. In addition, the compound was called inactive in [7], in assay [17], in [8] and in assay [15].

As to `CCCOC(=O)c1c(-c2ccccc2)nc(CC)c(C(=O)SCC)c1CCC`, the Potency result in assay [2], in assay [3], in [5], in assay [6], in assay [12] and in assay [13] was “inactive” in each case. Besides, the Potency entry in assay [18] and in assay [14] was “inactive” in each case. The result in assay [7], in [17], in assay [8], in [11] and in assay [15] was inactive. In addition, the Potency in [9] was 14.7 µM (active).

Turning to `Nc1ncnc2c1c(-c1ccc(Oc3ccccc3)cc1)cn2C1CCCC1`, the Potency entry in [16], in assay [2], in [5], in [6], in [12] and in assay [13] was “inactive” each time. For the same compound, the values for the Potency in [4], in assay [9] and in assay [10] were 3.16 µM (active), 7.38 µM (active) and 9.28 µM (active), respectively. The compound was called inactive in assay [7], in assay [11] and in assay [15].

Turning to `CCCC[C@@]1(C2CCCC2)Cc2cc(OCC(=O)O)c(Cl)c(Cl)c2C1=O`, the Potency result in [2], in assay [3], in assay [5], in [6], in assay [19] and in [9] was “inactive” throughout. Besides, the Potency entry in assay [12], in assay [13], in [18] and in [14] was “inactive” throughout. Moreover, the compound was called inactive in [7], in [17], in assay [8] and in assay [15].

Turning to `O=c1[nH]c2cc(Cl)ccc2c(O)c1-c1ccc(Oc2ccccc2)cc1`, the Potency entry in [16], in [2], in assay [3], in assay [4], in assay [5] and in assay [6] was “inactive” in each case. Besides, the Potency entry in assay [9], in [10], in assay [12], in assay [13], in assay [18] and in [14] was “inactive” in each case. Moreover, the compound was classed as inactive in [7], in assay [8], in assay [11] and in assay [15].
